# Laboratory results from paper PMC6602471.
# Biological target: RUNX1 (Homo sapiens, UniProt Q01196 1-453)
# Assay: custom PBM; custom protein-binding microarray; buffer, salt, pH and temperature not stated; high values mean tight binding
# Settings: dsDNA, one strand shown
# Sequence of RUNX1 (Q01196 whole entry): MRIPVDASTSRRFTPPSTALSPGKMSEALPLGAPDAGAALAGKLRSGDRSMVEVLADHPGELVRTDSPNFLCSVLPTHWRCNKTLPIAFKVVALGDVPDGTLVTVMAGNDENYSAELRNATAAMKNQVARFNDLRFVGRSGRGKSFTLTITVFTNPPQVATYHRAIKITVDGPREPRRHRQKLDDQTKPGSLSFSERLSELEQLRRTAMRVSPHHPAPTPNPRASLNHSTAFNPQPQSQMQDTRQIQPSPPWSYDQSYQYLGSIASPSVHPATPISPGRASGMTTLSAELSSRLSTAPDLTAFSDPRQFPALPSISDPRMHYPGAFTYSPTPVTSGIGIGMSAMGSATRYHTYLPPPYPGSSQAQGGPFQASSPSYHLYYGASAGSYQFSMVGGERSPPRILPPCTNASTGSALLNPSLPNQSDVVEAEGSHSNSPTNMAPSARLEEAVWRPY
row,Sequence,binding signal
1,GCATACGGCTGACGTCGGCCACATACGCACACATACACATACACACATACACATACGCAC,11 log fluorescence intensity
2,GCGCACATTTCCCGTAAAGCATACACGCACACATACACATACACACATACACATACGCAC,11 log fluorescence intensity
3,CGCGCACTCTGCGGTTGCGCACATACGCACACATACACATACACACATACACATACGCAC,12.8 log fluorescence intensity
4,GCGCACATTTCCCGTAAATGATACACGCACACATACACATACACACATACACATACGCAC,10.9 log fluorescence intensity
5,GCGCACATTTGCCGTAAATCATACACGCACACATACACATACACACATACACATACGCAC,10.9 log fluorescence intensity
6,CGCGCACTCTGTGGTTGCTCACATACGCACACATACACATACACACATACACATACGCAC,11.4 log fluorescence intensity
7,CGCGCACCCTGTGGTTGCGCACATACGCACACATACACATACACACATACACATACGCAC,11.4 log fluorescence intensity
8,GCATACGGCTGACGGCAGCCACATACGCACACATACACATACACACATACACATACGCAC,10.9 log fluorescence intensity
9,GCGCACTTTTCCCGTAAATCATACACGCACACATACACATACACACATACACATACGCAC,11 log fluorescence intensity
10,GCATACGGTTGACGTCAGCCACATACGCACACATACACATACACACATACACATACGCAC,11 log fluorescence intensity
11,CGCGCACTCTCTGGTTGCGCACATACGCACACATACACATACACACATACACATACGCAC,10.9 log fluorescence intensity
12,CGCGCACTCTGTGGTCGCGCACATACGCACACATACACATACACACATACACATACGCAC,11.3 log fluorescence intensity
13,GCGCACATCTCCCGTAAATCATACACGCACACATACACATACACACATACACATACGCAC,10.9 log fluorescence intensity
14,GCGCACATTACCCGTAAATCATACACGCACACATACACATACACACATACACATACGCAC,10.9 log fluorescence intensity
15,GCATACGGCTGACGTCCGCCACATACGCACACATACACATACACACATACACATACGCAC,10.9 log fluorescence intensity
16,GCGCACATTTCCCGTCAATCATACACGCACACATACACATACACACATACACATACGCAC,11 log fluorescence intensity
17,GCGCACATTGCCCGTAAATCATACACGCACACATACACATACACACATACACATACGCAC,10.9 log fluorescence intensity

row,Sequence,binding signal
1,CGCGCACTCTGTGGATGCGCACATACGCACACATACACATACACACATACACATACGCAC,10.9 log fluorescence intensity
2,CGCGCACTATGTGGTTGCGCACATACGCACACATACACATACACACATACACATACGCAC,11.3 log fluorescence intensity
3,GCGCACATTTCCCGTTAATCATACACGCACACATACACATACACACATACACATACGCAC,11 log fluorescence intensity
4,GCATACGGCTGGCGTCAGCCACATACGCACACATACACATACACACATACACATACGCAC,11 log fluorescence intensity
5,GCATACAGCTGACGTCAGCCACATACGCACACATACACATACACACATACACATACGCAC,11 log fluorescence intensity
6,CGCGCACACTGTGGTTGCGCACATACGCACACATACACATACACACATACACATACGCAC,11.2 log fluorescence intensity
7,GCGCACATTTCCCATAAATCATACACGCACACATACACATACACACATACACATACGCAC,11 log fluorescence intensity
8,CGCGCACTCTGTGGTGGCGCACATACGCACACATACACATACACACATACACATACGCAC,11.1 log fluorescence intensity
9,GCATACGGCAGACGTCAGCCACATACGCACACATACACATACACACATACACATACGCAC,11 log fluorescence intensity
10,GCGCACATTTCCCCTAAATCATACACGCACACATACACATACACACATACACATACGCAC,10.9 log fluorescence intensity
11,GCGCACATTTCTCGTAAATCATACACGCACACATACACATACACACATACACATACGCAC,10.9 log fluorescence intensity
12,GCGCACATTTCCTGTAAATCATACACGCACACATACACATACACACATACACATACGCAC,10.9 log fluorescence intensity
13,GCATACGGGTGACGTCAGCCACATACGCACACATACACATACACACATACACATACGCAC,10.9 log fluorescence intensity
14,CGCGCACTGTGTGGTTGCGCACATACGCACACATACACATACACACATACACATACGCAC,11 log fluorescence intensity
15,GCGCACATTTCCGGTAAATCATACACGCACACATACACATACACACATACACATACGCAC,11 log fluorescence intensity
16,CGCGCACTCTGGGGTTGCGCACATACGCACACATACACATACACACATACACATACGCAC,10.9 log fluorescence intensity
